According to PubChem BioAssay (EPA / NIEHS):
Results filed as inconclusive are left out. The source made the active and inactive calls. How the source made its calls, unless noted: active means hit-call score of the fitted dose curve at least 0.9, where 1 is the maximum; inconclusive means response in the unintended direction; inactive means score below 0.9.

Tests used:
[1] = target: human Peroxisome Proliferator-activated Receptor alpha (PPARa), PPARA (gene 5465) (UniProt Q07869); experiment: ATG_PPARa_TRANS: Attagene TRANS-FACTORIAL HepG2 Assay for human Peroxisome Proliferator-activated Receptor alpha (PPARa) (AID 2283001);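 on AC50: potency for gain of reporter signal over DMSO so agonist or activator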
human Peroxisome Proliferator-activated Receptor alpha (PPARa), PPARA (gene 5465), sequence (Q07869 whole entry, looked up, the tested form may be a part): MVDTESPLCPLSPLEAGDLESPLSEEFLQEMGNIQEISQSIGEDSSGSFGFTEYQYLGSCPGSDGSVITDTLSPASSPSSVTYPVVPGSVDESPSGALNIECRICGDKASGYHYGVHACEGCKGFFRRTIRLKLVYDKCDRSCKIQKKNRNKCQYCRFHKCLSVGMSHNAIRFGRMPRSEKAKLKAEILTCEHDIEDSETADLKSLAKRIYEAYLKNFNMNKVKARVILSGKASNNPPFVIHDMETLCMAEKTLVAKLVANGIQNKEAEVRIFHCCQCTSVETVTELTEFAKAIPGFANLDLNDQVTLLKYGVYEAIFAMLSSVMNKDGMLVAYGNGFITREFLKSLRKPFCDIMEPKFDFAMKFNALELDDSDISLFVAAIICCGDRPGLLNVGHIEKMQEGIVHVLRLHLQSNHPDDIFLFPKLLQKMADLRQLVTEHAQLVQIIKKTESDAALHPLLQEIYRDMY
Method in brief: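 Transient HepG2 transfection, GAL4-UAS reporters, NR-Gal4 chimeras; 24 h compound exposure. Readout: reporter transcripts by RT-PCR, 6-FAM primer extension, HpaI digest, capillary electrophoresis. Positive direction vs DMSO baseline.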

[2] = target: human Peroxisome Proliferator-activated Receptor delta (PPARd), PPARD (gene 5467) (UniProt Q03181); experiment: ATG_PPARd_TRANS: Attagene TRANS-FACTORIAL HepG2 Assay for human Peroxisome Proliferator-activated Receptor delta (PPARd) (AID 2283002)
human Peroxisome Proliferator-activated Receptor delta (PPARd), PPARD (gene 5467), sequence (Q03181 whole entry, looked up, the tested form may be a part): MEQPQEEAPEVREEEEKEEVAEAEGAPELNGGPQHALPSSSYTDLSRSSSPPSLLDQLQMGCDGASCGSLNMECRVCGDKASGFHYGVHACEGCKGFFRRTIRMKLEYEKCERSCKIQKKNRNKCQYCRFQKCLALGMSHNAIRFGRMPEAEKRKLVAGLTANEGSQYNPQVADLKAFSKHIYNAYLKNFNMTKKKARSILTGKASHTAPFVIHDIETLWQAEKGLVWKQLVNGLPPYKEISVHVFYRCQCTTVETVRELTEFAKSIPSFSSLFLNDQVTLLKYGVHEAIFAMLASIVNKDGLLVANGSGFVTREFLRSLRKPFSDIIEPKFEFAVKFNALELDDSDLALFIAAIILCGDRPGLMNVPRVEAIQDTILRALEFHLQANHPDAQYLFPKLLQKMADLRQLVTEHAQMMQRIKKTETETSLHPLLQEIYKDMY
Method in brief: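 HepG2 cells transiently transfected with GAL4-UAS multiplexed reporter units driven by exogenous chimeric NR-GAL4 proteins; 24 h compound exposure. Reporter mRNA measured by RT-PCR, 6-FAM primer extension, HpaI digestion and capillary electrophoresis; gain of signal fitted relative to DMSO.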

[3] = target: human Retinoic Acid Receptor beta (RARb), RARB (gene 5915) (UniProt P10826); experiment: ATG_RARb_TRANS: Attagene TRANS-FACTORIAL HepG2 Assay for human Retinoic Acid Receptor beta (AID 2283004)
human Retinoic Acid Receptor beta (RARb), RARB (gene 5915), sequence (P10826 whole entry, looked up, the tested form may be a part): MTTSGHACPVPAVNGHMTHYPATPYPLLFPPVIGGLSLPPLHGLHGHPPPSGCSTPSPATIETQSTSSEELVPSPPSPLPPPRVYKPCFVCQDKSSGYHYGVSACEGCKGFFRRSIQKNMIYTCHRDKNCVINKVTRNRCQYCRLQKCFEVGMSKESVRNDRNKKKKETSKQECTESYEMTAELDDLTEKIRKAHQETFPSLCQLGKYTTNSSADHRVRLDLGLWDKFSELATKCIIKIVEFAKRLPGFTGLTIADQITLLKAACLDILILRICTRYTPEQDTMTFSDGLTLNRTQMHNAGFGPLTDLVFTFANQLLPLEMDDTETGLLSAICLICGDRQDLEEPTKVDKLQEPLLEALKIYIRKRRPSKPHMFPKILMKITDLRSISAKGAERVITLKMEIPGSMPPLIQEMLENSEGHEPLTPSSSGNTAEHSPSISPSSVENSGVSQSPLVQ
Method in brief: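 HepG2, transient MRTU transfection, NR–Gal4 chimera, 24 h treatment; RT-PCR plus CE fluorescence detection of reporter mRNA; gain of signal vs DMSO.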

[4] = target: Retinoic acid receptor alpha (Homo sapiens) (UniProt P10276); experiment: ATG_RARa_TRANS: Attagene TRANS-FACTORIAL HepG2 Assay for human Retinoic Acid Receptor alpha (RARa) (AID 2283005)
Retinoic acid receptor alpha (Homo sapiens), sequence (P10276 whole entry, looked up, the tested form may be a part): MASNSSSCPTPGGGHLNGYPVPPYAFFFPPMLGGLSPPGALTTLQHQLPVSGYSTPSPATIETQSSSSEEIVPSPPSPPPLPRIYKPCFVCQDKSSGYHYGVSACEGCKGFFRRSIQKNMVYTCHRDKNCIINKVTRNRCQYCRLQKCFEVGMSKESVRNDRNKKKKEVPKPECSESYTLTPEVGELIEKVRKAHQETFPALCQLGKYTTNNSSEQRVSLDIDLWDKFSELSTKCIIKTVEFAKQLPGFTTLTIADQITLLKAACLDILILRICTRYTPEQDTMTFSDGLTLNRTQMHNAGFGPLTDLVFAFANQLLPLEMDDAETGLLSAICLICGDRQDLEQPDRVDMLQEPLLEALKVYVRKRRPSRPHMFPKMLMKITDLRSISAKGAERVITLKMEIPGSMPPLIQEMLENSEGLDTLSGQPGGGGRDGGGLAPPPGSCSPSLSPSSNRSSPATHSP
Method in brief: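 HepG2 transiently transfected with multiplex GAL4-UAS reporter units including a human RARa–GAL4 chimera; 24 h compound exposure. Reporter mRNA quantified by RT-PCR, 6-FAM labeling and capillary electrophoresis; gain of signal versus DMSO.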

[5] = target: Peroxisome proliferator-activated receptor gamma (Homo sapiens) (UniProt P37231); experiment: ATG_PPARg_TRANS: Attagene TRANS-FACTORIAL HepG2 Assay for human Peroxisome Proliferator-activated Receptor-gamma (PPARg) (AID 2283007)
Peroxisome proliferator-activated receptor gamma (Homo sapiens), sequence (P37231 whole entry, looked up, the tested form may be a part): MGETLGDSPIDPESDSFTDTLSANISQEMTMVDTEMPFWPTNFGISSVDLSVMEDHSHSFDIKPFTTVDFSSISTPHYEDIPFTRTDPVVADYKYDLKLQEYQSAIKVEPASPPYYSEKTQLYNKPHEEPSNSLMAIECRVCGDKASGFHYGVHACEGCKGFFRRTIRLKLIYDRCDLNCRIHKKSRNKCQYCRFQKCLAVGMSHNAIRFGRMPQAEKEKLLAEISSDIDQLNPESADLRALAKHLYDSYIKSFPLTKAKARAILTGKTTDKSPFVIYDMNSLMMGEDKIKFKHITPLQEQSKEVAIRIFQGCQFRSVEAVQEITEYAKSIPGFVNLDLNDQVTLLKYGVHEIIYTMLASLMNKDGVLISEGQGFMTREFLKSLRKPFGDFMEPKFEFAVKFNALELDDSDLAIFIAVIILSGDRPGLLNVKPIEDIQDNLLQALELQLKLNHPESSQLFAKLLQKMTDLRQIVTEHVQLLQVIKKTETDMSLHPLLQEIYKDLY
Method in brief: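 Chimeric NR-Gal4 transactivation is measured in transiently transfected HepG2 cells by reporter mRNA induction at 24 h. Detection uses RT-PCR with fluorescent labelling and capillary electrophoresis; DMSO defines baseline.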

[6] = target: Nuclear receptor subfamily 1 group I member 2 (Homo sapiens) (UniProt O75469); experiment: ATG_PXR_TRANS: Attagene TRANS-FACTORIAL HepG2 Assay for human Pregnane X Receptor (PXR) (AID 2283008)
Nuclear receptor subfamily 1 group I member 2 (Homo sapiens), sequence (O75469 whole entry, looked up, the tested form may be a part): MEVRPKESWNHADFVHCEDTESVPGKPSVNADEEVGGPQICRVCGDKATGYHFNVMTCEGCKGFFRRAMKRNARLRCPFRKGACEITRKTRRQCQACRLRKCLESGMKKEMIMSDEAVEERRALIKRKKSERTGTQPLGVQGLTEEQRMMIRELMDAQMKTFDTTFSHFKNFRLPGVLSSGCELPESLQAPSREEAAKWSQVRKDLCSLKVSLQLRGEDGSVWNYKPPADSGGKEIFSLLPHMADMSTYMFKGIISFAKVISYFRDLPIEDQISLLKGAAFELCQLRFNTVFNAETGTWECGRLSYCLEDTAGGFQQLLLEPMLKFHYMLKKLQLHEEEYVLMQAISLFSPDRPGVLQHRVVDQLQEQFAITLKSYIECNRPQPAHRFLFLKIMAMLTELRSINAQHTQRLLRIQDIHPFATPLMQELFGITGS
Method in brief: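 HepG2 transfected (FuGene 6) with GAL4-UAS reporter units + PXR-Gal4 chimera; dosed 24 h. Total RNA → oligo(dT) RT → PCR → 6-FAM primer extension → HpaI cut → CE. Gain-of-signal vs DMSO.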

[7] = target: human Retinoic Acid Receptor gamma (RARg), RARG (gene 5916) (UniProt P13631); experiment: ATG_RARg_TRANS: Attagene TRANS-FACTORIAL HepG2 Assay for human Retinoic Acid Receptor gamma (RARg) (AID 2283009)
human Retinoic Acid Receptor gamma (RARg), RARG (gene 5916), sequence (P13631 whole entry, looked up, the tested form may be a part): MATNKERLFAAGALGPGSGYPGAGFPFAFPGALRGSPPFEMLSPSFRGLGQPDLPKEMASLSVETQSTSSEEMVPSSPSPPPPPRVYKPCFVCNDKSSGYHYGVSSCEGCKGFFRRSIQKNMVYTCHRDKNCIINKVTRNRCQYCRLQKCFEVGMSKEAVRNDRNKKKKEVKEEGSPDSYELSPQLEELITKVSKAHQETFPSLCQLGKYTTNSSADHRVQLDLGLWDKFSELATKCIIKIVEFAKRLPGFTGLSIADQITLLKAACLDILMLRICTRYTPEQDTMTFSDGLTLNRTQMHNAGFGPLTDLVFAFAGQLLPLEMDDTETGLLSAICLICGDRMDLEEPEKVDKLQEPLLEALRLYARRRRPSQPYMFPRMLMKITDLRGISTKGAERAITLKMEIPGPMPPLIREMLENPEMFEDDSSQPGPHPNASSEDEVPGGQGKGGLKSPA
Method in brief: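 Gain-of-signal relative to DMSO is reported from fluorescent capillary electrophoresis of RT-PCR reporter products. These came from HepG2 cells expressing transfected RARg-GAL4 chimeras with UAS reporters, harvested 24 h after dosing.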

[8] = read-out: Intercellular Adhesion Molecule 1 (ICAM1), ICAM1 (gene 3383); experiment: BSK_3C_ICAM1: BioMAP Diversity Plus: 3C Assay for Intercellular Adhesion Molecule 1 (ICAM1) Biomarker Activity (AID 2283003; active means hit-call score of the fitted dose curve at least 0.9, where 1 is the maximum; inactive means score below 0.9); conditions: primary human endothelial cells (HUVEC); actives raise or lower the signal
Method in brief: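 Using DMSO as baseline, bidirectional curve fitting was applied to ICAM-1 ELISA signals from HUVEC in the 3C system, measured 24 h after compound addition.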

[9] = BSK_3C_Proliferation: Cell Proliferation Assessment in the BioMAP Diversity Plus: 3C Assay (AID 2283006; active means hit-call score of the fitted dose curve at least 0.9, where 1 is the maximum; inactive means score below 0.9;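 further: potency may reflect either rise or fall in cell number versus DMSO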); conditions: primary human endothelial cells (HUVEC)
Method in brief: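 Measured here: sulforhodamine B (0.1%) staining of TCA-fixed sub-confluent umbilical vein endothelial cultures 48 h post-dosing, absorbance 560 nm. DMSO served as negative control and baseline; both signal gain and loss were modelled.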

[10] = target: human RAR-related Orphan Receptor beta (RORb), RORB (gene 6096) (UniProt Q92753); experiment: ATG_RORb_TRANS: Attagene TRANS-FACTORIAL HepG2 Assay for human RAR-related Orphan Receptor beta (RORb) (AID 2283010)
human RAR-related Orphan Receptor beta (RORb), RORB (gene 6096), sequence (Q92753 whole entry, looked up, the tested form may be a part): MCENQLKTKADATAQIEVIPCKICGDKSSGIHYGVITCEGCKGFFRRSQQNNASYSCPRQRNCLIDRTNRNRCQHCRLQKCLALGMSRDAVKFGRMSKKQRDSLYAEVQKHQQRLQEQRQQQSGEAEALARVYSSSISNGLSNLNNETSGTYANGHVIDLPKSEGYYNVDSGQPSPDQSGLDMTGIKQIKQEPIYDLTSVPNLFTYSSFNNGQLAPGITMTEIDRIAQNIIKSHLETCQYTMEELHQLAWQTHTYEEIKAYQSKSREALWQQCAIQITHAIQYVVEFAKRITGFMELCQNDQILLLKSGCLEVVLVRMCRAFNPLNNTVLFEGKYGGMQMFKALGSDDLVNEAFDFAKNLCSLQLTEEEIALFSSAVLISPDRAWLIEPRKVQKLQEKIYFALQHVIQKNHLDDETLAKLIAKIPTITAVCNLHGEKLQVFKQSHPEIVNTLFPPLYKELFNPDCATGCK
Method in brief: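 Multiplexed transcription-factor reporter assay: HepG2 cells transiently carrying NR-Gal4/GAL4-UAS constructs, 24 h treatment, mRNA quantified by RT-PCR plus capillary electrophoresis fluorescence; activity scored as induction over DMSO.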

**Q.** What does the source list for `CCCCCCCCCCCCCCCC[n+]1ccccc1`?
**A.** outcome [1]: inactive; outcome [2]: inactive; outcome [3]: inactive; outcome [4]: inactive; outcome [5]: inactive; outcome [6]: inactive; outcome [7]: inactive

**Q.** With `CCCCC/C=C\C/C=C\CCCCCCCC(=O)OC` as the compound, how does the AC50 [1] read?
**A.** Its AC50 is 32 µM (active).

**Q.** What about the AC50 [2] of the same compound?
**A.** The AC50 was 100 µM (active).

**Q.** And the AC50 [8]?
**A.** The AC50 was 32.7 µM (active).

**Q.** And the AC50 [9]?
**A.** Its AC50 is 27.1 µM (active).

**Q.** And the AC50 [5]?
**A.** Its AC50 is 4.68 µM (active).

**Q.** What about the AC50 [6] of the same compound?
**A.** Its AC50 is 47.6 µM (active).

**Q.** With `C(=CC=Nc1ccccc1)C=CNc1ccccc1` as the compound, how does the outcome [1] read?
**A.** Its outcome is “inactive”.

**Q.** What about the outcome [2] of the same compound?
**A.** Its outcome is “inactive”.

**Q.** What about the outcome [3] of the same compound?
**A.** Its outcome is “inactive”.

**Q.** What about the outcome [4] of the same compound?
**A.** Its outcome is “inactive”.

**Q.** What about the outcome [5] of the same compound?
**A.** The outcome was “inactive”.

**Q.** What about the outcome [6] of the same compound?
**A.** The outcome was “inactive”.

**Q.** What about the outcome [7] of the same compound?
**A.** The outcome was “inactive”.

**Q.** What does the source list for `CC(=O)c1ccc[nH]1`?
**A.** outcome [1]: inactive; outcome [2]: inactive; outcome [4]: inactive; outcome [5]: inactive

**Q.** What does the source list for `C=CC(C)(CCC=C(C)C)OC(=O)C(C)C` (centres undefined)?
**A.** outcome [1]: inactive; outcome [2]: inactive; outcome [3]: inactive; outcome [5]: inactive; AC50 [6]: 27.4 µM (active); outcome [7]: inactive

**Q.** Which results are given for `O=C1CCCCCCCCCCCCCCCO1`?
**A.** AC50 [1]: 54 µM (active); AC50 [2]: 143 µM (active); outcome [4]: inactive; AC50 [5]: 100 µM (active); outcome [6]: inactive

**Q.** Which outcome [1] does the source give for `CCCCC(CC)COC(=O)c1ccccc1` (centres undefined) here?
**A.** The outcome was “inactive”.

**Q.** What about the outcome [2] of the same compound?
**A.** The outcome was “inactive”.

**Q.** And the outcome [3]?
**A.** The outcome was “inactive”.

**Q.** What about the outcome [5] of the same compound?
**A.** Its outcome is “inactive”.

**Q.** And the outcome [6]?
**A.** Its outcome is “inactive”.

**Q.** Which results are given for `c1ccc(-c2ccccn2)nc1`?
**A.** outcome [1]: inactive; outcome [2]: inactive; outcome [8]: inactive; outcome [4]: inactive; AC50 [9]: 29 µM (active); outcome [5]: inactive; outcome [6]: inactive; outcome [7]: inactive

**Q.** Which results are given for `O=C(O)CCCC[C@@H]1SC[C@@H]2NC(=O)N[C@@H]21`?
**A.** outcome [1]: inactive; outcome [2]: inactive; outcome [4]: inactive; outcome [5]: inactive; outcome [6]: inactive; outcome [10]: inactive

**Q.** Which results are given for `CCCC(C)CCC(C)=O` (centres undefined)?
**A.** outcome [1]: inactive; outcome [2]: inactive; outcome [3]: inactive; outcome [4]: inactive; outcome [6]: inactive; outcome [7]: inactive; outcome [10]: inactive

**Q.** For `CCCCCCCCCCCCCCCCCC#N`, which outcome [1] is on record?
**A.** Its outcome is “inactive”.

**Q.** What about the outcome [2] of the same compound?
**A.** Its outcome is “inactive”.

**Q.** What about the outcome [4] of the same compound?
**A.** The outcome was “inactive”.

**Q.** And the outcome [5]?
**A.** Its outcome is “inactive”.

**Q.** And the outcome [6]?
**A.** The outcome was “inactive”.

**Q.** And the outcome [7]?
**A.** Its outcome is “inactive”.

**Q.** For `O=C(Nc1cccc(C(F)(F)F)c1)c1cc(Br)cc(Br)c1O`, which AC50 [1] is on record?
**A.** The AC50 was 1.58 µM (active).

**Q.** And the outcome [2]?
**A.** Its outcome is “inactive”.

**Q.** What about the outcome [4] of the same compound?
**A.** The outcome was “inactive”.

**Q.** What about the AC50 [5] of the same compound?
**A.** Its AC50 is 2.57 µM (active).

**Q.** And the AC50 [6]?
**A.** Its AC50 is 1.07 µM (active).

**Q.** What about the outcome [7] of the same compound?
**A.** The outcome was “inactive”.

**Q.** What about the outcome [10] of the same compound?
**A.** Its outcome is “inactive”.
